The campaign covered roughly 5,500 compounds. About 2,000 (36%) were called active. Not shown: some 18% with an inconclusive outcome. No stated cut-off is given here; in the data, active means normalized growth mostly below about 0.91 (no sharp cut-off); inconclusive means no clear call, values can overlap the other calls; inactive means mostly above about 0.92. Some of the results follow.
Assay: chemical genetic growth profiling, strain panel (AID 1159580);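 further: tested at 20 µM; growth read once vehicle control cultures reached saturation at 30 °C; 1 = growth at the plate median or of vehicle wells; lower values mean less growth of the strain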
Conditions: S. cerevisiae deletion strains, growth OD

Measured: normalized growth

O=C(O)/C=C/c1ccccc1
active: locus YHR030C, strain SLT2, active compounds read low 0.834 | locus YHR079C, strain IRE1, active compounds read low 0.838 | locus YJL095W, strain BCK1, active compounds read low 0.862 | locus YJR066W, strain TOR1, active compounds read low 0.801 | locus YLR113W, strain HOG1, active compounds read low 0.722 | locus YNL183C, strain NPR1, active compounds read low 0.786 | locus YOR231W, strain MKK1, active compounds read low 0.823 | locus YPL256C, strain CLN2, active compounds read low 0.742

Reference: PubChem BioAssay AID1159580 (chemical genetic matrix, 2015)
